The values that follow come from PubChem BioAssay (NCATS).

Assay in all cases: qHTS profiling for inhibitors of Plasmodium falciparum proliferation (AID 504749); note: nearly all actives have a fitted effect of over 60% in size
What all share (details): P. falciparum in erythrocytes, SYBR Green DNA, 72 h; series mostly up to 28.7 µM
Background: qHTS replaces the single test concentration by a dilution series.

For one assay, the system named is CP256. The method, boiled down: (§1)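 Three-day growth assay of blood-stage parasites in erythrocytes (0.3% parasitemia, 2.5% hematocrit) at 37 C, 5% CO2, quantified by SYBR Green DNA staining after overnight detergent lysis.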
A further assay deals with CP260. A digest of the protocol: as §1
The test system of a further assay is CP262. A digest of the protocol: as §1
Another assay deals with CP265. The method, boiled down: as §1
The test system of a further assay is CP266. The method, boiled down: as §1
Another assay deals with CP268. The method, boiled down:
as §1

The test system of another assay is CP269. The method, boiled down: as §1
The next assay deals with CP286. A digest of the protocol: as §1
A further assay relates to CP291. The method, boiled down:
as §1

For a further assay, the system named is CP297. The method, boiled down:
as §1

SMILES strings stand for the structures. Results filed as inconclusive are left out. Active and inactive are the calls of the source. Calls come from the whole dose curve; as a rule, active = well fitted inhibition curve with a large enough effect; inconclusive = small, poorly fitted or top-dose-only effect; inactive = flat fitted curve, though single readings scatter.
Potency is the fitted concentration of half-maximal effect.

For `O=C1c2ccccc2C(=O)c2c1ccc(O)c2O`, the Potency result with CP256, in the assay on CP260, in the assay on CP262, in the assay with CP265, in the assay on CP266 and with CP268 was “inactive” in each case. Further, the Potency entry with CP269, in the assay with CP286, with CP291 and in the assay with CP297 was “inactive” each time.
`CC1=CC(=O)NS(=O)(=O)O1`: the Potency entry in the assay on CP256, in the assay with CP260, in the assay with CP262, with CP265, in the assay with CP266 and with CP268 was “inactive” in each case. In addition, the Potency result in the assay on CP269, with CP286, in the assay with CP291 and in the assay on CP297 was “inactive” throughout.
For `CC1CCCCN1CCCOC(=O)c1ccccc1` (stereo not given), the Potency entry with CP256, in the assay on CP260, with CP262, in the assay with CP265, in the assay with CP266 and in the assay on CP268 was “inactive” each time. Further, the Potency entry in the assay on CP269, in the assay with CP286, in the assay with CP291 and in the assay with CP297 was “inactive” in each case.
For the molecule `CNC(=O)C[C@@H](N)C(=O)N[C@@H](C(=O)N[C@@H]1C(=O)N2[C@@H]1SC(C)(C)[C@@H]2C(=O)O)c1ccc(O)cc1`, the Potency result with CP256, with CP260, with CP262, with CP265, in the assay on CP266 and in the assay with CP268 was “inactive” throughout. For the same molecule, the Potency result in the assay with CP269, with CP286, with CP291 and in the assay on CP297 was “inactive” each time.
`C[C@H](CCCC(C)(C)O)[C@H]1CC[C@H]2[C@@H]3CC=C4C[C@@H](O)CC[C@]4(C)[C@H]3CC[C@]12C`: the Potency result in the assay with CP256, in the assay on CP260, with CP262, in the assay on CP265, in the assay on CP266 and with CP268 was “inactive” throughout. For the same molecule, the Potency result in the assay with CP269, in the assay on CP286, with CP291 and in the assay on CP297 was “inactive” throughout.
Turning to `NCCN`, the Potency entry with CP256, in the assay on CP260, with CP262, with CP265, with CP266 and with CP268 was “inactive” in each case. The Potency result in the assay with CP269, with CP286, in the assay with CP291 and in the assay on CP297 was “inactive” throughout.
On to `CN1C(=O)OC(C)(C)C1=O`, for which the Potency result with CP256, with CP260, in the assay on CP262, in the assay on CP265, in the assay with CP266 and with CP268 was “inactive” each time. Besides, the Potency result in the assay on CP269, in the assay with CP286, with CP291 and in the assay with CP297 was “inactive” in each case.
For `CC(=O)[C@H]1CC[C@H]2[C@@H]3C=CC4=CC(=O)CC[C@@]4(C)[C@H]3CC[C@]12C`, the Potency result in the assay with CP256, in the assay with CP260, in the assay on CP262, with CP265, in the assay with CP266 and with CP268 was “inactive” in each case. Also, the Potency result in the assay on CP269, in the assay with CP286, with CP291 and with CP297 was “inactive” in each case.
Take `O=C(OC1C[C@@H]2CC3C[C@H](C1)N2CC3=O)c1c[nH]c2ccccc12` (stereo not given in full): the Potency entry with CP256, in the assay on CP260, with CP262, with CP265, with CP266 and in the assay with CP268 was “inactive” throughout. Besides, the Potency result in the assay on CP269, in the assay on CP286, in the assay on CP291 and with CP297 was “inactive” throughout.
For the molecule `COC(=O)[C@@H](N)CS`, the Potency entry in the assay with CP256, with CP260, with CP262, in the assay with CP265, with CP266 and in the assay on CP268 was “inactive” in each case. Besides, the Potency result in the assay on CP269, in the assay with CP286, with CP291 and with CP297 was “inactive” throughout.
As to `CCCCCc1ccc(C)cc1O`, the Potency entry in the assay with CP256, in the assay on CP260, in the assay with CP262, in the assay with CP265, in the assay with CP266 and in the assay with CP268 was “inactive” throughout. Besides, the Potency entry in the assay on CP269, with CP286, with CP291 and with CP297 was “inactive” in each case.
Consider `CC(C)c1ncc([N+](=O)[O-])n1C`, for which the Potency entry in the assay on CP256, with CP260, with CP262, with CP265, in the assay on CP266 and in the assay with CP268 was “inactive” throughout. In addition, the Potency entry in the assay on CP269, with CP286, in the assay with CP291 and in the assay with CP297 was “inactive” each time.
As for `C=C(C)C1CC=C(C)CC1` (stereo not given), the Potency result with CP256, with CP260, with CP262, in the assay with CP265, in the assay with CP266 and in the assay on CP268 was “inactive” each time. Moreover, the Potency entry in the assay on CP269, in the assay on CP286, in the assay with CP291 and in the assay with CP297 was “inactive” each time.
Turning to `OC[C@H]1O[C@@](CO)(O[C@H]2O[C@H](CO)[C@@H](O)[C@H](O)[C@H]2O)[C@@H](O)[C@@H]1O`, the Potency entry in the assay with CP256, in the assay on CP260, in the assay with CP262, in the assay with CP265, in the assay on CP266 and with CP268 was “inactive” throughout. The Potency result in the assay on CP269, in the assay on CP286, with CP291 and in the assay on CP297 was “inactive” each time.
Take `CC(=O)N[C@@H]1C(O[C@H]2O[C@H](C(=O)O)C(O)[C@H](O)[C@H]2O)[C@H](O)[C@@H](CO)O[C@H]1O[C@@H]1C(C(=O)O)O[C@@H](O[C@H]2[C@H](O)[C@@H](CO)OC(O)[C@@H]2NC(C)=O)[C@H](O)[C@H]1O` (stereo not given in full): the Potency result with CP256, in the assay on CP260, with CP262, in the assay with CP265, in the assay with CP266 and with CP268 was “inactive” each time. The Potency entry in the assay with CP269, with CP286, in the assay on CP291 and in the assay with CP297 was “inactive” in each case.
Regarding `CCCCCCCCCCCCCCCCCC(=O)OC[C@@H](O)[C@H]1OC[C@H](O)[C@H]1O`, the Potency result in the assay with CP256, in the assay with CP260, with CP262, in the assay on CP265, with CP266 and in the assay with CP268 was “inactive” in each case. Further, the Potency result in the assay with CP269, with CP286, in the assay on CP291 and in the assay on CP297 was “inactive” each time.
`O=C(O)COc1ccc(CCNS(=O)(=O)c2ccccc2)s1`: the Potency entry in the assay with CP256, in the assay with CP260, in the assay on CP262, in the assay with CP265, in the assay on CP266 and in the assay on CP268 was “inactive” each time. Moreover, the Potency result in the assay with CP269, in the assay on CP286, in the assay on CP291 and with CP297 was “inactive” each time.
For `CN(CCO)CC(O)Cn1cnc2c1c(=O)n(C)c(=O)n2C` (stereo not given) (tested in a mixture with another compound), the Potency entry in the assay with CP256, with CP260, with CP262, in the assay with CP265, in the assay on CP266 and in the assay on CP268 was “inactive” throughout. The Potency entry in the assay on CP269, with CP286, in the assay on CP291 and in the assay with CP297 was “inactive” throughout.
Regarding `CC(C)(C)c1ccc2c(S(=O)(=O)O)c(C(C)(C)C)ccc2c1`, the Potency entry in the assay on CP256, in the assay on CP260, in the assay on CP262, in the assay on CP265, in the assay with CP266 and with CP268 was “inactive” throughout. For the same molecule, the Potency result with CP269, in the assay on CP286, in the assay with CP291 and in the assay with CP297 was “inactive” in each case.
In the case of `CN=C1C=CC(=C(c2ccc(N(C)C)cc2)c2ccc(N(C)C)cc2)C=C1`, the Potency with CP256 is 355 nM (active); with CP260, 224 nM (active); in the assay on CP262, 757 nM (active); in the assay on CP265 it was 794 nM (active); in the assay with CP266, 1.07 µM (active); with CP268, 1.69 µM (active). The Potency with CP269 was 849 nM (active); in the assay on CP286, 199 nM (active); with CP291, 1.07 µM (active); with CP297, 1.07 µM (active).
`O=P(O)(O)OP(=O)(O)OP(=O)(O)O`: the Potency entry in the assay with CP256, in the assay on CP260, in the assay with CP262, in the assay with CP265, in the assay with CP266 and with CP268 was “inactive” in each case. Further, the Potency result in the assay with CP269, with CP286, in the assay with CP291 and in the assay on CP297 was “inactive” throughout.
`CNC(=O)c1c(I)c(C(=O)NCC(=O)Nc2c(I)c(C(=O)O)c(I)c(C(=O)NCCO)c2I)c(I)c(N(C)C(C)=O)c1I`: the Potency result in the assay on CP256, in the assay with CP260, with CP262, in the assay on CP265, in the assay on CP266 and with CP268 was “inactive” in each case. Also, the Potency entry with CP269, in the assay on CP286, in the assay on CP291 and with CP297 was “inactive” throughout.
